{
  "source": "PubChem BioAssay AID463173",
  "about": "(ICCB-Longwood Screening Facility, Harvard Medical School, 2010)",
  "note": "Out of some 52,000 compounds screened, about 4,300 (8.3%) were called active. For the sample, actives were picked, then their nearest neighbours and some compounds at random. Unmarked numbers belong to inactive results. Cut-off read from the data, not from the text of the source: active = survival mostly below about 52% (no sharp cut-off); inactive = mostly above about 56%.",
  "data": [
    {"system": "DeltatarO mutant", "assay": "growth inhibition of S. aureus wild type versus tarO mutant, primary screen, teichoic acid synthesis inhibitors, RN4220, OD600 (AID 463173)", "conditions": "OD600, 18 h, hits give low values, screened at 18.75 µg/mL (by protocol)", "values": [
      {"smiles": "Cc1ccccc1OCC(=O)Nc1nnc(S(=O)(=O)N(C)c2ccccc2)s1", "survival": "67%"},
      {"smiles": "O=C(C1CCN(c2ncnc3c2nc2n3CCCCC2)CC1)N1CCN(c2ccc(F)cc2)CC1", "survival": "-1% (active)"},
      {"smiles": "Cc1cccc(CC(=O)NC2CC(=O)N(c3cccc(F)c3)C2)c1", "note": "(configuration not stated)", "survival": "67%"},
      {"smiles": "CN(C)N=Nc1ccc(S(N)(=O)=O)cc1", "survival": "92%"},
      {"smiles": "COc1ccc(CNC(=O)C(CC(C)C)NS(=O)(=O)c2ccc3c(c2)CCN3C(C)=O)cc1", "note": "(configuration not stated)", "survival": "92%"},
      {"smiles": "COc1cc(C(Nc2ccc(S(=O)(=O)NCC3CCCO3)cc2)C(=O)NC(C)(C)C)cc(OC)c1OC", "note": "(configuration not stated)", "survival": "109%"},
      {"smiles": "O=C(O)CCc1ccc(-c2ccccc2)n1-c1ccc(C(=O)O)cc1", "survival": "131%"},
      {"smiles": "Cc1ccc(C(=O)Nc2ccccc2C(=O)OCc2cc(=O)n3nc(C(C)C)sc3n2)cc1", "survival": "78%"},
      {"smiles": "COc1ccc(-c2ccc3c(N)c(C(=O)NCc4ccc(C)cc4)sc3n2)cc1", "survival": "69%"},
      {"smiles": "Cc1ccc(C)c(NC(=O)CSc2c3c(nc4ccc(Cl)cc24)CCCC3)c1", "survival": "53%"},
      {"smiles": "Cc1ccc(NC(=O)CSc2nc(C3CCCC3)nc3c2c(=O)n(C)c(=O)n3C)c(C)c1", "survival": "73%"},
      {"smiles": "Cc1ccc(C(=O)N(Cc2sccc2C)C2CCS(=O)(=O)C2)cc1", "note": "(configuration not stated)", "survival": "76%"},
      {"smiles": "CCOc1ccc(CNC(=O)c2ccc(NC(=O)N3CCCCc4ccccc43)cc2)cc1OC", "survival": "73%"},
      {"smiles": "O=C(NCc1ccccc1Br)C1CCCN(C(=O)N2CCOc3ccccc32)C1", "note": "(configuration not stated)", "survival": "73%"},
      {"smiles": "Cc1oc2cc3oc(=O)c(CCC(=O)NCCc4ccccc4F)c(C)c3cc2c1C", "survival": "94%"},
      {"smiles": "COc1cc(NS(=O)(=O)c2ccc3c(c2)CC(=O)N3)cc(OC)c1OC", "survival": "74%"},
      {"smiles": "COc1ccc(C(=O)COC(=O)CCCC(=O)Nc2cc(C(F)(F)F)ccc2Cl)cc1", "survival": "53%"},
      {"smiles": "Cc1cccc(CNC(=O)c2ccc(Cn3c(SCc4ccccc4)nc4cccnc43)cc2)c1", "survival": "92%"},
      {"smiles": "COC(=O)c1ccc(NC(=O)CSc2nc3ccc(OC)cc3[nH]2)cc1", "survival": "184%"},
      {"smiles": "O=C(NCc1ccccc1Cl)c1ccc(CSCc2cccc(F)c2)o1", "survival": "17% (active)"},
      {"smiles": "COc1ccc(OC)c(CCNC(=O)c2ccc3[nH]c(C)c(C)c3c2)c1", "survival": "107%"},
      {"smiles": "COC(=O)c1scc(-c2ccc(C)cc2)c1S(=O)(=O)N1CCN(c2ccccc2)CC1", "survival": "72%"},
      {"smiles": "CCn1c(=O)cc(SCC(=O)NCc2ccc(OC)cc2OC)c2ccccc21", "survival": "66%"},
      {"smiles": "CCOc1ccc(-n2c(=O)c3c(C)c(C)sc3n(Cc3cc(=O)n4cc(Cl)ccc4n3)c2=O)cc1", "survival": "69%"},
      {"smiles": "CCOC(=O)C1CCCN(C(=O)c2ccc3c(c2)N(Cc2ccc(Cl)cc2)C(=O)c2ccccc2S3=O)C1", "note": "(configuration not stated)", "survival": "60%"},
      {"smiles": "Cc1cccc(C)c1Nc1c(-c2cccs2)nc2ncccn12", "survival": "76%"},
      {"smiles": "COc1ccc(C2C(=O)N(C3CCC(C)CC3)CC(=O)N2C2CCCC2)cc1OC", "note": "(configuration not stated)", "survival": "-2% (active)"},
      {"smiles": "COc1ccc2nc(NC(=O)c3nc(S(=O)(=O)Cc4ccccc4)ncc3Cl)sc2c1", "survival": "77%"},
      {"smiles": "COc1ccc2[nH]c(=O)c(CN(Cc3ccco3)C(=S)NC3CCCCC3)cc2c1", "survival": "77%"},
      {"smiles": "Cc1ccc(CC(=O)N(Cc2nc(-c3ccc(C)cc3)no2)C(C)C)cc1", "survival": "-4% (active)"},
      {"smiles": "O=C(Nc1ccc2oc(-c3ccc(Br)cc3)nc2c1)c1cc2ccccc2o1", "survival": "55%"},
      {"smiles": "Cc1ccc(S(=O)(=O)CC(=O)Nc2sc3c(c2C#N)CCCC3)cc1", "survival": "119%"},
      {"smiles": "CCCOc1ccc(-c2nc(SCC(=O)c3ccc(Cl)cc3)n[nH]2)cc1", "survival": "187%"},
      {"smiles": "CCOc1ccc(NC(=O)c2cc3cc4cc(OC)ccc4nc3s2)cc1", "survival": "82%"},
      {"smiles": "CCOc1ccc(NC(=O)c2c(NC(=O)Cc3ccccc3)sc3c2CCCC3)cc1", "survival": "45% (active)"},
      {"smiles": "CCOC(=O)c1ccc(N2C(=O)c3n[nH]c(-c4ccco4)c3C2c2cccc(OC)c2)cc1", "note": "(configuration not stated)", "survival": "91%"},
      {"smiles": "Cn1nc(C(=O)NCc2cccc(Cl)c2)c2c1-c1ccccc1SC2", "survival": "74%"},
      {"smiles": "Cc1ccc(/C=C(\\C#N)C(=O)NC2CCCCCC2)o1", "survival": "92%"},
      {"smiles": "O=C(CSc1cn(CC(=O)N2CCOCC2)c2ccccc12)Nc1ccccc1C(F)(F)F", "survival": "65%"},
      {"smiles": "CCCN1CCN(c2ncc3c(n2)CCN(Cc2ccc(OC)c(OC)c2OC)C3)CC1", "survival": "83%"},
      {"smiles": "COC(=O)c1ccc(Cn2c(SCc3ccccc3F)nc3ccncc32)cc1", "survival": "42% (active)"},
      {"smiles": "Cc1cccc(NC(=O)c2c(Br)sc3c2CCCC3)c1", "survival": "3% (active)"},
      {"smiles": "Cc1ccc(NC(=O)Cn2c(=O)nc(-c3ccccc3F)c3cc(Cl)ccc32)c(Br)c1", "survival": "79%"},
      {"smiles": "Cc1cc(C)n(-c2nc3ccccc3nc2N2CCN(c3cccc(C)c3C)CC2)n1", "survival": "-6% (active)"},
      {"smiles": "O=S(=O)(c1ccc(-c2cnc(C3CC3)o2)cc1)N1CCN(c2ccccc2F)CC1", "survival": "87%"},
      {"smiles": "CCC(=O)N1c2ccccc2CC1C(=O)NCCc1cc(OC)c(OC)c(OC)c1", "note": "(configuration not stated)", "survival": "129%"},
      {"smiles": "COc1cccc(-n2c(SCC(N)=O)nc3c(oc4ccccc43)c2=O)c1", "survival": "67%"},
      {"smiles": "CCOc1ccccc1NC(=O)C1CCN(S(=O)(=O)c2cccs2)CC1", "survival": "58%"},
      {"smiles": "COc1cc(NC(=O)Cn2c(=O)n(CC3CCCO3)c(=O)c3cc(OC)c(OC)cc32)cc(OC)c1", "note": "(configuration not stated)", "survival": "94%"},
      {"smiles": "CCCC(=O)c1ccc(OC(=O)c2c(-c3ccccc3Cl)noc2C)cc1", "survival": "102%"},
      {"smiles": "COc1ccccc1N1CCN(C(=O)c2ccc(Nc3nc4ccccc4n4nnnc34)cc2)CC1", "survival": "59%"},
      {"smiles": "CCOc1ccc(OC(=O)c2c(-c3ccccc3Cl)noc2C)cc1", "survival": "72%"},
      {"smiles": "Cc1ccc(CN(Cc2ccco2)C(=O)COc2ccccc2C)cc1", "survival": "40% (active)"},
      {"smiles": "COc1ccc(OC)c(NC(=O)Cn2cc(S(=O)(=O)c3ccccc3)c(=O)c3cc(C)ccc32)c1", "survival": "70%"},
      {"smiles": "COc1ccccc1CNC(=O)CCC1N=C2c3ccccc3N=C(SCc3ccc(Cl)cc3)N2C1=O", "note": "(configuration not stated)", "survival": "32% (active)"},
      {"smiles": "CCCN(C(=O)COc1cc(=O)n(CC)c2ccccc12)c1ccc(C(C)C)cc1", "survival": "-22% (active)"},
      {"smiles": "COc1ccc(-c2nc3n(c2NC(C)(C)C)CCN(C(=O)Cc2ccccc2F)C3)cc1", "survival": "88%"}
    ]}
  ]
}
